Measurements as given in PubChem BioAssay (NCI).
About 83,000 compounds went through this panel and 20% of them were active in at least one assay; those are over-represented in the sample as a whole.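 For each line, cells grew in 96-well plates with the test compound present at a single concentration for 48 hours.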 Calls of active or inactive are those of the source. How the source made its calls: active means growth percent below 10; inactive means the rest.

Legend:
Test in all cases: NCI-60 one-dose screen, 48 h (100 = growth as untreated, 0 = no growth, -100 = all killed)
Details in all cases: 10 µM unless noted
DU-145 prostate = system: DU-145 prostate
K-562 leukemia = system: K-562 leukemia
MALME-3M melanoma = system: MALME-3M melanoma
MDA-MB-231 breast = system: MDA-MB-231 breast
RXF 393 renal = system: RXF 393 renal
SF-268 CNS = system: SF-268 CNS
SF-539 CNS = system: SF-539 CNS
UACC-257 melanoma = system: UACC-257 melanoma
M14 melanoma = system: M14 melanoma
HCT-15 colon = system: HCT-15 colon
HT29 colon = system: HT29 colon
SNB-75 CNS = system: SNB-75 CNS
SNB-19 CNS = system: SNB-19 CNS
U251 CNS = system: U251 CNS
PC-3 prostate = system: PC-3 prostate
SK-MEL-5 melanoma = system: SK-MEL-5 melanoma
UACC-62 melanoma = system: UACC-62 melanoma
LOX IMVI melanoma = system: LOX IMVI melanoma
SK-MEL-28 melanoma = system: SK-MEL-28 melanoma

Measured: growth

Nc1c(C(=O)Nc2cccc(Cl)c2)sc2ncc(Br)cc12
inactive: DU-145 prostate 59.6% | K-562 leukemia 82.9% | MALME-3M melanoma 66.9% | MDA-MB-231 breast 73.5% | RXF 393 renal 86.4% | SF-268 CNS 64.1% | SF-539 CNS 61.5% | UACC-257 melanoma 96% | M14 melanoma 79.9% | HCT-15 colon 82.5% | HT29 colon 66.4% | SNB-75 CNS 56% | SNB-19 CNS 107% | U251 CNS 10.8% | PC-3 prostate 80.1% | SK-MEL-5 melanoma 95.6% | UACC-62 melanoma 99.5% | LOX IMVI melanoma 39.9% | SK-MEL-28 melanoma 89.2%

CC1C2CCC(C2)C1COCCOCCO (stereo unspecified)
inactive: DU-145 prostate 114% | K-562 leukemia 109% | MALME-3M melanoma 107% | MDA-MB-231 breast 113% | RXF 393 renal 116% | SF-268 CNS 112% | SF-539 CNS 96.7% | UACC-257 melanoma 87.8% | M14 melanoma 112% | HCT-15 colon 98.3% | HT29 colon 102% | SNB-75 CNS 109% | SNB-19 CNS 123% | U251 CNS 91.9% | PC-3 prostate 101% | SK-MEL-5 melanoma 106% | UACC-62 melanoma 104% | LOX IMVI melanoma 94.9% | SK-MEL-28 melanoma 109%

CCCCNCC(O)c1cc(-c2ccc(C(F)(F)F)cc2)nc(-c2ccc(C(F)(F)F)cc2)c1 (stereo unspecified)
active: DU-145 prostate 6.08% | K-562 leukemia -59.5% | MALME-3M melanoma -41.6% | MDA-MB-231 breast -71.9% | RXF 393 renal -94.4% | SF-268 CNS -86% | SF-539 CNS -74.9% | UACC-257 melanoma -70.3% | M14 melanoma -79.7% | HCT-15 colon -64.7% | HT29 colon -77% | SNB-75 CNS -85% | SNB-19 CNS -77.1% | U251 CNS -92.1% | PC-3 prostate -81.1% | SK-MEL-5 melanoma -24.2% | UACC-62 melanoma -83.4% | LOX IMVI melanoma -67.2% | SK-MEL-28 melanoma -85.3%

C[C@@H](C[C@H](CC1CC1)c1ccccc1)c1ccc2ccccc2c1
inactive: DU-145 prostate 106% | K-562 leukemia 104% | MALME-3M melanoma 96.7% | MDA-MB-231 breast 106% | RXF 393 renal 117% | SF-268 CNS 98.5% | SF-539 CNS 96.9% | UACC-257 melanoma 106% | M14 melanoma 102% | HCT-15 colon 107% | HT29 colon 105% | SNB-75 CNS 85% | SNB-19 CNS 101% | U251 CNS 101% | PC-3 prostate 98.9% | SK-MEL-5 melanoma 99.9% | UACC-62 melanoma 103% | LOX IMVI melanoma 98.4% | SK-MEL-28 melanoma 107%

OC(c1cc2cc(Cl)ccc2c2cc(C(F)(F)F)ccc12)C1CCCCN1 (stereo unspecified)
active: DU-145 prostate -95.8% | K-562 leukemia -76.8% | MALME-3M melanoma -61.9% | MDA-MB-231 breast -68% | RXF 393 renal -95.4% | SF-268 CNS -90.1% | SF-539 CNS -80.5% | UACC-257 melanoma -84% | M14 melanoma -72% | HCT-15 colon -61.7% | HT29 colon -87.3% | SNB-75 CNS -90% | SNB-19 CNS -68.6% | U251 CNS -93.4% | PC-3 prostate -83.1% | SK-MEL-5 melanoma -24.9% | UACC-62 melanoma -72.7% | LOX IMVI melanoma -39.8% | SK-MEL-28 melanoma -90.5%

COc1ccc(C2=CC(c3ccc(OC)cc3Br)N3C=CSC3=N2)cc1 (stereo unspecified)
active: K-562 leukemia 9.34% | HT29 colon -6.33%
inactive: DU-145 prostate 66.2% | MALME-3M melanoma 89.9% | MDA-MB-231 breast 75% | RXF 393 renal 84.6% | SF-268 CNS 77.1% | SF-539 CNS 77.5% | UACC-257 melanoma 80% | M14 melanoma 25.2% | HCT-15 colon 27.5% | SNB-75 CNS 63.7% | SNB-19 CNS 62.3% | U251 CNS 37.2% | PC-3 prostate 50.4% | SK-MEL-5 melanoma 78.7% | UACC-62 melanoma 71.2% | LOX IMVI melanoma 16.6% | SK-MEL-28 melanoma 84%

C=CC[C@]1(O)CC[C@H]2[C@@H]3CCc4cc(O)ccc4[C@H]3CC[C@@]21C
inactive: DU-145 prostate 102% | K-562 leukemia 56% | MALME-3M melanoma 93.3% | MDA-MB-231 breast 99.6% | RXF 393 renal 102% | SF-268 CNS 97.1% | SF-539 CNS 105% | UACC-257 melanoma 102% | M14 melanoma 94.3% | HCT-15 colon 81.4% | HT29 colon 91.2% | SNB-75 CNS 75.7% | SNB-19 CNS 94.4% | U251 CNS 93.4% | PC-3 prostate 85.6% | SK-MEL-5 melanoma 99.6% | UACC-62 melanoma 89.4% | LOX IMVI melanoma 92.6% | SK-MEL-28 melanoma 101%

Cn1nc(C(F)(F)F)cc1-c1cc(Cl)c(OCc2ccc(Cl)cc2)c(-c2ccc(Cl)c(C(F)(F)F)c2)c1O
inactive: DU-145 prostate 11.5% | SNB-19 CNS 17.4% | LOX IMVI melanoma 12.4% | SK-MEL-28 melanoma 13.7%
active: K-562 leukemia 8.16% | MALME-3M melanoma -26.5% | MDA-MB-231 breast -21.8% | RXF 393 renal -17.6% | SF-268 CNS 2.82% | SF-539 CNS -12.5% | UACC-257 melanoma 1.55% | M14 melanoma -13.5% | HCT-15 colon 6.63% | HT29 colon 5.38% | SNB-75 CNS -8.74% | U251 CNS 8.94% | PC-3 prostate 7.86% | SK-MEL-5 melanoma -53.3% | UACC-62 melanoma 4.43%

O=C(Nc1cnc(C(F)(F)F)cn1)c1cc(Cl)ccc1O
active: K-562 leukemia 7.07% | MALME-3M melanoma -18.5% | MDA-MB-231 breast -21.1% | RXF 393 renal -1.32% | SF-539 CNS 3.19% | UACC-257 melanoma -20.6% | M14 melanoma -3.59% | SNB-75 CNS -20.4% | U251 CNS 6.83% | PC-3 prostate 5.49% | SK-MEL-5 melanoma -80.7% | UACC-62 melanoma -5.58% | LOX IMVI melanoma 6.55% | SK-MEL-28 melanoma 3.09%
inactive: DU-145 prostate 24.9% | SF-268 CNS 18.2% | HCT-15 colon 10.9% | HT29 colon 22.6% | SNB-19 CNS 24.3%
